The campaign covered roughly 69,000 compounds. About 8,600 (12%) showed an effect of 50% or more. Many of the other results were omitted from the sample, so strong results are more common in it than they were.

The test system of the assay is Plasmodium berghei. Kind of assay: Screen against P. berghei liver stage (PbLuc), transformed with Luciferase, at 10uM. The following applies: tested at 10 uM. In kind it is functional, HepG2.
As for `COc1ncccc1C(=O)N1CCC2(CC1)CC(OC)CO2` (stereo not drawn), the INHIBITION is 25.8%. As to `CSCc1ccc(N2CCC(C(O)Cc3ccccc3)CC2)nc1` (stereo not drawn), the INHIBITION stood at 74.3%. Regarding `COc1cccc2c1OCC(CNc1cc(N)nc(SC)n1)C2` (stereo not drawn), the INHIBITION stood at 1.94%. As to `[O-][S+](Cc1c(F)cccc1Cl)Cc1nnnn1C1CC1` (stereo not drawn), the INHIBITION worked out at 19.8%. Take `CC(C)CCN1CC2(CCCN(C(=O)CNC(=O)N(C)C)C2)CCC1=O` (stereo not drawn): the INHIBITION is recorded as 19.4%. As to `CN(C)c1nccnc1C1CCN(C2CCCCC2O)CC1` (stereo not drawn), the INHIBITION is on record as 17.4%. Take `COC(=O)c1ccc(CN2CCN(Cc3nc(C)no3)CC2)s1`: the INHIBITION is reported as 23.2%.

On to `Cc1ccc2c(c1)C(N1CCOCC1)CC21CCNCC1` (stereo not drawn), for which the INHIBITION is listed as 38.5%. Consider `Cc1ccc(-c2nc(CN3CCOC(CN(C)C)C3)co2)cc1` (stereo not drawn), for which the INHIBITION is 58.5%. The figure for `COc1cc(-c2n[nH]c(CN)n2)cc(OC)c1OC` is -9.21%.

As for `CN1CCN(C[C@@H]2CN(C(=O)CC3CCCCC3)C[C@@H]2CO)CC1`, the INHIBITION worked out at 6.65%. Under `CCC(=O)N1CCc2c(O)nc(C3CCCCN3C(=O)C3CC3)nc2C1` (stereo not drawn) stands -7.6%; under `Cc1ccccc1-c1noc(-c2ccc(N(C)C3CCOCC3)nc2)n1`, 83.2%; under `c1cc(-c2nnc3sc(CCN4CCCC4)nn23)ccn1`, 46.1%. Regarding `c1ccc(-c2ncc3c(n2)C2(CCN(CC4CC4)C2)COC3)cc1` (stereo not drawn), the INHIBITION is recorded as 66.2%. Under `O=C(CCc1nc(C2CC2)no1)c1ccc2c(c1)OCCO2` stands -5.22%; under `CC(C(=O)Nc1ccc(C#N)cc1)N1CCc2ccccc21` (stereo not drawn), -45.2%. Under `CS(=O)(=O)N1C[C@@H]2COC[C@]2(COCC(=O)N2CCCC2)C1` stands 28.5%; under `COc1ccc(CNC(=O)N2CCN(C)[C@@H]3CS(=O)(=O)C[C@@H]32)cc1`, 0.891%; under `N#Cc1cccc(CN(CCO)Cc2ccsc2)c1`, 33.4%. Consider `OCCN1CCN(Cc2cc(Cl)cc3cccnc23)CC1`, for which the INHIBITION was found to be 42.7%. Consider `CC(=O)NC1CCN(c2cc(C3CCNCC3)ccn2)CC1`, for which the INHIBITION is reported as 20.2%. For `CCOc1cccc(C(=O)NCCC(=O)Nc2ccncc2)c1`, the INHIBITION is 46.6%. Under `O=C(C1CCCCC1)N1CCC2(COc3ncccc3S(=O)(=O)N2)C1` (stereo not drawn) stands 50.7%.

Turning to `CCOCC1CN(Cc2ccsc2)Cc2cnn(C)c21` (stereo not drawn), the INHIBITION was determined as 36.2%.

As for `COc1cccc2ccc(CN3CCN(c4ccncc4)CC3)nc12`, the INHIBITION was found to be 25.3%. `COCC(=O)N1CCC(c2cccc(Cc3ccc(F)cc3)n2)CC1`: the INHIBITION is 54%. Consider `CC(C)c1ccccc1OCCNC(=O)N1CCC(CC(N)=O)CC1`, for which the INHIBITION turned out to be 5.76%.

Regarding `CNC(=O)N1CC[C@@H]2CN(CCc3cccc(OC)c3)S(=O)(=O)[C@@H]2CC1`, the INHIBITION came to 8.31%. The figure for `CC(CNC(=O)c1c[nH]nn1)Oc1cccc(Br)c1` (stereo not drawn) is -15%.

Consider `Cc1cnn(CCNCC(O)COc2ccc3ccccc3c2)c1` (stereo not drawn), for which the INHIBITION came to 17.4%. With `Cc1ncn(-c2cc(N3CCN(S(C)(=O)=O)CC3)ncn2)c1C`, the INHIBITION turned out to be 51.5%. Take `Cc1c2c(C(F)F)cc(SCC(=O)O)nc2nn1C`: the INHIBITION is on record as 15.9%.
